# Activity calls are given as the source filed them. The calls were made as follows: active = hit-call score of the fitted dose curve at least 0.9, where 1 is the maximum; inactive = score below 0.9.
# Assays:
# [1] = ATG_CMV_CIS: Attagene CIS-FACTORIAL HepG2 Assay for human CMV (Internal Marker) (AID 2282928); settings: HepG2 CMV promoter reporter, transcription factor profiling; actives raise or lower the signal;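 also: endpoint acts as a background internal control marker rather than a target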
# Procedure, shortened: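 Fluorescence intensity of RT-PCR-derived reporter fragments, resolved by capillary electrophoresis, gives the signal. HepG2 liver cells bearing transfected cis-element reporters were treated 24 h; activity in either direction was fit relative to DMSO-treated controls.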
# [2] = ATG_DR4_LXR_CIS: Attagene CIS-FACTORIAL HepG2 Assay for human Liver X Receptor (LXR), DR4 submotif (AID 2282929); settings: HepG2 Attagene DR4 cis-reporter, mRNA transcription; actives raise or lower the signal
# Procedure, shortened: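 Total RNA from 24 h-treated, MRTU-transfected HepG2 cells underwent reverse transcription, PCR, fluorescent primer extension and restriction digestion before capillary electrophoresis. Both increases and decreases in reporter signal were fitted against DMSO.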
# [3] = ATG_AP_1_CIS: Attagene CIS-FACTORIAL HepG2 Assay for human Activator Protein 1 (AP-1) (AID 2282931); settings: HepG2 Attagene cis-factorial AP-1 reporter mRNA; actives raise or lower the signal
# Procedure, shortened: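 HepG2, transient cis-reporter transfection; 24 h; readout RT-PCR/CE fluorescence; DMSO baseline, gain and loss fitted.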
# [4] = biological target: Transcription factor E2F1 (Homo sapiens) (UniProt Q01094); assay: ATG_E2F_CIS: Attagene CIS-FACTORIAL HepG2 Assay for human E2F Transcription Factor 1 (AID 2282935); settings: HepG2 Attagene cis-reporter, E2F reporter RNA transcripts; actives raise or lower the signal
# Sequence of Transcription factor E2F1 (Homo sapiens) (Q01094 whole entry, looked up): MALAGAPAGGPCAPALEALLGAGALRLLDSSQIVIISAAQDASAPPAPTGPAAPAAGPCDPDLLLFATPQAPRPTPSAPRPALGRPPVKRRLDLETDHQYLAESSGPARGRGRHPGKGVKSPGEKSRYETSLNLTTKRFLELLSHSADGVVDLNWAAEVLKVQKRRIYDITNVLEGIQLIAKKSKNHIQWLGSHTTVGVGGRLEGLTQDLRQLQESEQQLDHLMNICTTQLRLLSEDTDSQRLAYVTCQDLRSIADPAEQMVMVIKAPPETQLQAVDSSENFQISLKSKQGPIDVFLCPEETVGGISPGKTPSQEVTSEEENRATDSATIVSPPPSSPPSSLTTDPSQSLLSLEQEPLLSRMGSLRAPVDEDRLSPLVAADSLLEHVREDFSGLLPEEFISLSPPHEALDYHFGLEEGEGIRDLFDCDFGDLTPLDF
# Procedure, shortened: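 Fluorescent RT-PCR products, digested with HpaI for 2 h at 37 C, are separated by capillary electrophoresis. Source RNA comes from transfected HepG2 cultures treated for 24 h.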
# [5] = ATG_E_Box_CIS: Attagene CIS-FACTORIAL HepG2 Assay for human Enhancer Box (E-box) (AID 2282936); settings: HepG2 E-box cis-reporter transcription, actives raise or lower the signal
# Procedure, shortened: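 Fluorescent reporter fragments separated by capillary electrophoresis gave the signal; mRNA came from HepG2 cells transfected with cis-element reporters and treated 24 h. Curves fitted bidirectionally relative to DMSO controls.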
# [6] = ATG_M_19_CIS: Attagene CIS-FACTORIAL HepG2 Assay for M19 Transcription Factor (Internal Marker) (AID 2282939); settings: HepG2 Attagene CIS-FACTORIAL M19 internal marker reporter; actives raise or lower the signal
# Procedure, shortened: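 HepG2 cells transiently transfected with cis-regulated multiplexed reporter units, dosed 24 h. Reporter mRNA quantified by RT-PCR and capillary electrophoresis; internal background marker fitted bidirectionally versus DMSO.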
# [7] = ATG_FoxO_CIS: Attagene CIS-FACTORIAL HepG2 Assay for human Forkhead box O (FoxO) (AID 2282943); settings: HepG2 Attagene cis-reporter, FoxO element, mRNA; actives raise or lower the signal
# Procedure, shortened: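 Human hepatoma HepG2 cells carry transiently introduced reporter transcription units controlled by cis promoter elements. Chemical treatment lasted 24 h, and mRNA signal was compared with DMSO.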
# [8] = ATG_GATA_CIS: Attagene CIS-FACTORIAL HepG2 Assay for human GATA Binding Protein (AID 2282944); settings: HepG2 GATA cis-element reporter, Attagene multiplex mRNA; actives raise or lower the signal
# Procedure, shortened: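 HepG2 cells transiently transfected with multiplexed cis-element reporter units measure endogenous GATA activity; after 24 h compound exposure, reporter mRNA quantified by RT-PCR and capillary electrophoresis. Changes fitted in both directions vs DMSO.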
# [9] = ATG_GLI_CIS: Attagene CIS-FACTORIAL HepG2 Assay for human Zinc Finger Protein GLI1 (AID 2282945); settings: HepG2, Attagene cis-factorial reporter mRNA, GLI element; actives raise or lower the signal
# Procedure, shortened: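 Bidirectional curve fits relative to DMSO, using reporter mRNA levels from RT-PCR plus capillary electrophoresis. Cells were HepG2 transiently carrying cis-regulated reporter constructs, harvested 24 h after dosing.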
# [10] = ATG_M_32_CIS: Attagene CIS-FACTORIAL HepG2 Assay for M32 Transcription Factor (Internal Marker) (AID 2282949); settings: HepG2 Attagene cis-factorial M32 reporter, mRNA; actives raise or lower the signal;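 also: background control marker of the multiplexed CIS panel rather than a real target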
# Procedure, shortened: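 Using DMSO as baseline, bidirectional curve fits were applied to reporter mRNA signals. These came from transiently transfected HepG2 cells exposed for 24 h, with RNA analysed by RT-PCR, FAM primer extension, HpaI digestion and CE.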
# [11] = ATG_M_06_CIS: Attagene CIS-FACTORIAL HepG2 Assay for M06 Transcription Factor (Internal Marker) (AID 2282950); settings: HepG2 Attagene CIS-FACTORIAL M06 internal marker reporter; actives raise or lower the signal
# Procedure, shortened: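 Internal background marker within multiplexed cis-reporter HepG2 system. Cells transiently transfected, dosed 24 h; reporter mRNA measured by RT-PCR, HpaI digestion and capillary electrophoresis. Bidirectional fit relative to DMSO.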
# [12] = biological target: Paired box protein Pax-6 (Homo sapiens) (UniProt P26367); assay: ATG_Pax6_CIS: Attagene CIS-FACTORIAL HepG2 Assay for human Paired Box 6 (PAX6) (AID 2282956); settings: HepG2 CIS-FACTORIAL PAX6 reporter transcription, RNA readout; actives raise or lower the signal
# Sequence of Paired box protein Pax-6 (Homo sapiens) (P26367 whole entry, looked up): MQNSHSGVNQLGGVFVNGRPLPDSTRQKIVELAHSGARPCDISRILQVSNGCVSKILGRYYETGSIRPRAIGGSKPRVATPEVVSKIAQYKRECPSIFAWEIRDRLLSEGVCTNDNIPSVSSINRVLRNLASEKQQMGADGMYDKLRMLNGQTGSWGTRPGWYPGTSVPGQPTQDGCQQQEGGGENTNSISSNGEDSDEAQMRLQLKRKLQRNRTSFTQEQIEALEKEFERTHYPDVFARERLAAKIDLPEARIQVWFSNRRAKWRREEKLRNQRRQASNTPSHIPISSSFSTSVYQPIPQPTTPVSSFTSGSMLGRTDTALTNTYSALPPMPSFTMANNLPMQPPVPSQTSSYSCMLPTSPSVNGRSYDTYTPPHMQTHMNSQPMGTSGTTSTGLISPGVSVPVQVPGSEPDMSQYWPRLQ
# Procedure, shortened: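 Values derive from bidirectional curve fitting of reporter mRNA signal relative to DMSO. HepG2 cells bearing transfected cis-regulated MRTUs were exposed for 24 h; transcripts were read by RT-PCR and capillary electrophoresis.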
# [13] = ATG_Sox_CIS: Attagene CIS-FACTORIAL HepG2 Assay for human SRY-box transcription factor (SOX) (AID 2282960); settings: HepG2 Attagene cis-factorial SOX reporter, mRNA; actives raise or lower the signal
# Procedure, shortened: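 HepG2, cis reporter units, 24 h exposure. Reporter mRNA: RT-PCR → FAM labelling → HpaI → CE fluorescence. Bidirectional fit vs DMSO.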
# [14] = biological target: Signal transducer and activator of transcription 3 (Homo sapiens) (UniProt P40763); assay: ATG_STAT3_CIS: Attagene CIS-FACTORIAL HepG2 Assay for human Signal Transducer and Activator of Transcription 3 (STAT3) (AID 2282963); settings: HepG2, Attagene cis-factorial STAT3 reporter transcription; actives raise or lower the signal
# Sequence of Signal transducer and activator of transcription 3 (Homo sapiens) (P40763 whole entry, looked up): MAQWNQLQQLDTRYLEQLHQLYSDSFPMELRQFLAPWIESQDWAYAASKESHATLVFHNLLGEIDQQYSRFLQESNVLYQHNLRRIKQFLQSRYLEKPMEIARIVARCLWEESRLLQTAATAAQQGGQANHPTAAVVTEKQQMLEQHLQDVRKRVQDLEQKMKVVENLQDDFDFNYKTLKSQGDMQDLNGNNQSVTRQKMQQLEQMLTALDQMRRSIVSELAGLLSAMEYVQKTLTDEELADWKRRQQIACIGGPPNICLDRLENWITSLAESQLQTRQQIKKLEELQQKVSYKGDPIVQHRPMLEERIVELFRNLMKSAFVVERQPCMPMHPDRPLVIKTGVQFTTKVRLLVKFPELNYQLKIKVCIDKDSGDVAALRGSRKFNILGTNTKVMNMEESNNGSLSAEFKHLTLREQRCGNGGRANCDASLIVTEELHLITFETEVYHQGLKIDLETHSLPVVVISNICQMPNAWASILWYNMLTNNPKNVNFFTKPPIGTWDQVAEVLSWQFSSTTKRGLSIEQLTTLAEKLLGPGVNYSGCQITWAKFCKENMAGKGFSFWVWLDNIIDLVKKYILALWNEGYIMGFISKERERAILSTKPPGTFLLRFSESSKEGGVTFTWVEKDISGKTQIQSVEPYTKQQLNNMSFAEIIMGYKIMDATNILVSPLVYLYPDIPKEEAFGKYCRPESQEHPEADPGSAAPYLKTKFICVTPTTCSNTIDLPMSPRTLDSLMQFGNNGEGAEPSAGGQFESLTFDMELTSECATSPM
# Procedure, shortened: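 Cis-factorial format: endogenous transcription factors in HepG2 drive transfected reporter units. After 24 h treatment, reporter RNA was reverse-transcribed, amplified, FAM-labelled and HpaI-digested before CE analysis; activity scored in both directions against DMSO.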
# [15] = ATG_TCF_b_cat_CIS: Attagene CIS-FACTORIAL HepG2 Assay for human T-Cell-Factor with beta-catenin (TCF/b-cat) (AID 2282965); settings: HepG2 TCF/beta-catenin cis-reporter transcription, actives raise or lower the signal
# Procedure, shortened: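 Measured: reporter mRNA in HepG2 transiently transfected with cis-promoter reporter units, 24 h after chemical addition. Fitting was bidirectional, DMSO as negative control.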
# [16] = ATG_TAL_CIS: Attagene CIS-FACTORIAL HepG2 Assay for human TAL Basal Promoter (AID 2282966); settings: HepG2 Attagene cis-factorial TAL promoter reporter; actives raise or lower the signal;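 also: background control endpoint measuring basal TAL promoter reporter mRNA not a specific factor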
# Procedure, shortened: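 Basal-promoter background-control endpoint from a multiplexed HepG2 reporter panel. Cells were exposed 24 h, then reporter mRNA was read by RT-PCR/CE fluorescence and fitted in both directions relative to DMSO.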
# [17] = ATG_TGFb_CIS: Attagene CIS-FACTORIAL HepG2 Assay for human Transforming Growth Factor (TGF) (AID 2282967); settings: HepG2 Attagene CIS TGFb reporter, mRNA transcription; actives raise or lower the signal
# Procedure, shortened: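 HepG2 cells transiently transfected with cis-promoter-driven multiple reporter units measure endogenous TF activity; reporter mRNA quantified at 24 h by RT-PCR, FAM labeling, HpaI digestion and capillary electrophoresis. Bidirectional fit vs DMSO.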
# [18] = biological target: Transcriptional activator Myb (Homo sapiens) (UniProt P10242); assay: ATG_Myb_CIS: Attagene CIS-FACTORIAL HepG2 Assay for human Myeloblastosis (Myb) Proto-Oncogene Transcription Factor (AID 2282986); settings: HepG2 Attagene CIS-FACTORIAL Myb reporter transcription; actives raise or lower the signal
# Sequence of Transcriptional activator Myb (Homo sapiens) (P10242 whole entry, looked up): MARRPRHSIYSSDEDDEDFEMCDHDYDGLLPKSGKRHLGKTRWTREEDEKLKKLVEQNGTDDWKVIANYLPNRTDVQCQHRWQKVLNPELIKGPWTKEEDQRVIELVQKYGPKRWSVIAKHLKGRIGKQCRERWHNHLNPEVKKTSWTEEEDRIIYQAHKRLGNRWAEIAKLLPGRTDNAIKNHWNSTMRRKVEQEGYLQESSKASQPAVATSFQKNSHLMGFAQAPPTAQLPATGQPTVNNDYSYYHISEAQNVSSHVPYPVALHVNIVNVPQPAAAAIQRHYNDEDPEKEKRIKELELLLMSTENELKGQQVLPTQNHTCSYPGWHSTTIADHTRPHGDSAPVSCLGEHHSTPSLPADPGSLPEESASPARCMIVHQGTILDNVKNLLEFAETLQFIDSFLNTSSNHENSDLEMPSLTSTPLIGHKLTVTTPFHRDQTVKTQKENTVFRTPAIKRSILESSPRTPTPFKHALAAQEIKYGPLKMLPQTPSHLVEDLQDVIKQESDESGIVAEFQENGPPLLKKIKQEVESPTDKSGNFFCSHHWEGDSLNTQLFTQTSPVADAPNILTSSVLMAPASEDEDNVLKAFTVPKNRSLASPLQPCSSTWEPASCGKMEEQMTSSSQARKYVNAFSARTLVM
# Procedure, shortened: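 After 24 h of compound dosing, total RNA from transfected HepG2 cells is reverse-transcribed and the reporter sequences amplified, labeled and separated by capillary electrophoresis. Values come from bidirectional fitting against DMSO.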
# [19] = biological target: Myc proto-oncogene protein (Homo sapiens) (UniProt P01106); assay: ATG_Myc_CIS: Attagene CIS-FACTORIAL HepG2 Assay for human Myelocytomatosis (Myc) Proto-Oncogene Transcription Factor (AID 2282990); settings: HepG2, Attagene cis-reporter transcription factor activity; actives raise or lower the signal
# Sequence of Myc proto-oncogene protein (Homo sapiens) (P01106 whole entry, looked up): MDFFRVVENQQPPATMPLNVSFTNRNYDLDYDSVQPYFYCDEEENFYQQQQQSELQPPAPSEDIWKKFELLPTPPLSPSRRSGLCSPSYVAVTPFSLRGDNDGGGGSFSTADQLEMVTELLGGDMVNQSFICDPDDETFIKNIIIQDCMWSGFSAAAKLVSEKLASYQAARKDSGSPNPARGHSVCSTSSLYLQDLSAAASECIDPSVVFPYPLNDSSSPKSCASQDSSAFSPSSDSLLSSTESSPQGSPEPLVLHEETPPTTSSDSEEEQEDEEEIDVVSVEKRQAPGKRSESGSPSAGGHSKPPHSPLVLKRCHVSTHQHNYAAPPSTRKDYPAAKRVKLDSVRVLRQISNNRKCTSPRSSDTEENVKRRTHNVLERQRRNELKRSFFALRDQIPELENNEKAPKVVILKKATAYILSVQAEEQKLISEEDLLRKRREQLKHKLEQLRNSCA
# Procedure, shortened: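 Cells of the HepG2 human liver line bear multiple cis-driven reporter transcription units. Reporter mRNA after 24 h exposure is reverse-transcribed, amplified, labelled and resolved by capillary electrophoresis, with gain- or loss-of-signal fitting relative to DMSO.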
# [20] = ATG_Oct_MLP_CIS: Attagene CIS-FACTORIAL HepG2 Assay for human Octamer-Binding Transcription Factor (Oct) (AID 2282993); settings: HepG2 Attagene cis-factorial Oct reporter, mRNA; actives raise or lower the signal
# Procedure, shortened: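 HepG2 cells transiently transfected with cis-element-driven reporter transcription units (endogenous TF activity); 24 h compound exposure. Reporter mRNA quantified by RT-PCR, 6-FAM labelling, HpaI digestion and capillary electrophoresis; bidirectional fit versus DMSO baseline.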
compound,measurement,setting,value
NC(N)=Nc1nc(CSCCC(N)=NS(N)(=O)=O)cs1,outcome,[1],inactive
same,outcome,[2],inactive
same,outcome,[3],inactive
same,outcome,[4],inactive
same,outcome,[5],inactive
same,AC50,[6],153 µM (active)
same,outcome,[7],inactive
same,outcome,[8],inactive
same,outcome,[9],inactive
same,outcome,[10],inactive
same,outcome,[11],inactive
same,outcome,[12],inactive
same,outcome,[13],inactive
same,outcome,[14],inactive
same,outcome,[15],inactive
same,outcome,[16],inactive
same,outcome,[17],inactive
same,outcome,[18],inactive
same,outcome,[19],inactive
same,outcome,[20],inactive
CO[Si](CCCNCCN)(OC)OC,outcome,[1],inactive
same,outcome,[2],inactive
same,outcome,[3],inactive
same,outcome,[4],inactive
same,outcome,[5],inactive
same,outcome,[6],inactive
same,outcome,[7],inactive
same,outcome,[8],inactive
same,outcome,[9],inactive
same,outcome,[10],inactive
same,outcome,[11],inactive
same,outcome,[12],inactive
same,outcome,[13],inactive
same,outcome,[14],inactive
same,outcome,[15],inactive
same,outcome,[16],inactive
same,outcome,[17],inactive
same,outcome,[18],inactive
same,outcome,[19],inactive
same,outcome,[20],inactive
CC/C=C\CCO,outcome,[1],inactive
same,outcome,[2],inactive
same,outcome,[3],inactive
same,outcome,[4],inactive
same,outcome,[5],inactive
same,outcome,[6],inactive
same,outcome,[7],inactive
same,outcome,[8],inactive
same,outcome,[9],inactive
same,outcome,[10],inactive
same,outcome,[11],inactive
same,outcome,[12],inactive
same,outcome,[13],inactive
same,outcome,[14],inactive
same,outcome,[15],inactive
same,outcome,[16],inactive
same,outcome,[17],inactive
same,outcome,[18],inactive
same,outcome,[19],inactive
same,outcome,[20],inactive
Nc1ccc(S(=O)(=O)Nc2cnc3ccccc3n2)cc1,outcome,[1],inactive
same,outcome,[2],inactive
same,outcome,[3],inactive
same,outcome,[4],inactive
same,outcome,[5],inactive
same,outcome,[6],inactive
same,outcome,[7],inactive
same,outcome,[8],inactive
same,outcome,[9],inactive
same,outcome,[10],inactive
same,outcome,[11],inactive
same,outcome,[12],inactive
same,outcome,[13],inactive
same,outcome,[14],inactive
same,outcome,[15],inactive
same,outcome,[16],inactive
same,outcome,[17],inactive
same,outcome,[18],inactive
same,outcome,[19],inactive
same,outcome,[20],inactive
CC/C=C\CCCCCO,outcome,[1],inactive
same,outcome,[2],inactive
same,outcome,[3],inactive
same,outcome,[4],inactive
same,outcome,[5],inactive
same,outcome,[6],inactive
same,outcome,[7],inactive
same,outcome,[8],inactive
same,outcome,[9],inactive
same,outcome,[10],inactive
same,outcome,[11],inactive
same,outcome,[12],inactive
same,outcome,[13],inactive
same,outcome,[14],inactive
same,outcome,[15],inactive
same,outcome,[16],inactive
same,outcome,[17],inactive
same,outcome,[18],inactive
same,outcome,[19],inactive
same,outcome,[20],inactive
COC(=O)/C=C\C(=O)OC,outcome,[1],inactive
same,outcome,[2],inactive
same,AC50,[3],28.1 µM (active)
same,outcome,[4],inactive
same,outcome,[5],inactive
same,outcome,[6],inactive
same,outcome,[7],inactive
same,outcome,[8],inactive
same,outcome,[9],inactive
same,outcome,[10],inactive
same,outcome,[11],inactive
same,outcome,[12],inactive
same,AC50,[13],100 µM (active)
same,outcome,[14],inactive
same,outcome,[15],inactive
same,AC50,[16],100 µM (active)
same,outcome,[17],inactive
same,outcome,[18],inactive
same,outcome,[19],inactive
same,outcome,[20],inactive
CN(C)Cc1cc(C(C)(C)C)c(O)c(C(C)(C)C)c1,outcome,[1],inactive
same,outcome,[2],inactive
same,outcome,[3],inactive
same,outcome,[4],inactive
same,outcome,[5],inactive
same,outcome,[6],inactive
same,outcome,[7],inactive
same,outcome,[8],inactive
same,outcome,[9],inactive
same,outcome,[10],inactive
same,outcome,[11],inactive
same,outcome,[12],inactive
same,outcome,[13],inactive
same,outcome,[14],inactive
same,outcome,[15],inactive
same,outcome,[16],inactive
same,outcome,[17],inactive
same,outcome,[18],inactive
same,outcome,[19],inactive
same,outcome,[20],inactive

# — PubChem BioAssay (EPA / NIEHS)
